This passage reports activity change results from PubChem BioAssay AID651724 (National Center for Advancing Translational Sciences (NCATS), 2012).

SMILES strings stand for the structures. The campaign covered roughly 340,000 compounds. About 1,700 (0.5%) were called active. About 2% were inconclusive and are not listed. The sample as a whole holds a higher share of actives than the screen did. A number with no mark means an inactive call. No stated cut-off is given here; in the data, active means activity change below about -65%; inconclusive means mostly about -30% to -63%; inactive means weaker than that.
On the % scale 0 is the no-effect control and ±100 the full control effect.

This assay relates to CtBP / adenovirus E1A interaction (AlphaScreen). Nature of the assay: qHTS Assay for Inhibitors of the CtBP/E1A Interaction. The following applies: AlphaScreen GST-E1A/His-CtBP binding, 1536-well; stronger effect = lower value. The procedure, abridged: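 In 5 uL wells, 23 nL compound meets equimolar GST-E1A and His-CtBP (5X stock 125 nM each) for 2 h, 37 °C. Beads (5X, 50 ug/mL) then 1 h, 37 °C, dark.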
(In general: Quantitative high-throughput screening tests each substance at several concentrations.)
As for `NC(c1csc(NC(=O)Nc2ccccc2Oc2ccccc2)n1)c1ccccc1Cl` (centres undefined), the activity change is -22.8%. As to `COc1ccc(CN2CCC(C)(Oc3cccc(F)c3)C2)c2ccccc12` (centres undefined), the activity change was -13.7%.

On to `CCCNC(=O)C1(C)CCN(Cc2csc(-c3ccc(Cl)cc3)n2)C1` (centres undefined), for which the activity change was -2.56%. Regarding `O=C(N/N=C/c1ccccn1)C12CC3CC(CC(C3)C1)C2`, the activity change was 1.59%. To `COc1cc(NC(=O)c2cc(-c3ccc(F)cc3OC(C)C)n[nH]2)cc(OC)c1OC` belongs -4.63%. As to `Cc1ccc(C(=O)NNC(=O)c2ccncc2)cc1S(=O)(=O)N1CCCCC1`, the activity change was -2.42%. For the compound `C#Cc1ccc(NC(=O)C2(C)CCN2C(=O)Cc2ccc(-c3ccccc3)cc2)cc1` (centres undefined), the activity change was 0.392%.

For `COc1ccc(/C=N/Nc2ncnc3sc4c(c23)CCCC4)cc1O`, the activity change is -87.1% (active).

Regarding `Cc1cccn2c(=O)c3cc(C(=O)NCCN4CCOCC4)c(=N)n(Cc4cccnc4)c3nc12`, the activity change was -25.6%. Take `O=C(COc1ccc(Cl)cc1Cl)N/N=C/c1ccccn1`: the activity change is -13%.

As for `O=Cc1cn(CCOc2ccc(F)cc2)c2ccccc12`, the activity change was 0%.

Consider `COc1ccc(CC(=O)NCC(=O)N/N=C/c2cc(Br)ccc2OC)cc1`, for which the activity change is -87.6% (active). For the compound `O=C(Nc1ccc(C(=O)O)cc1)/C(=C/c1ccc([N+](=O)[O-])cc1)NC(=O)c1ccccc1`, the activity change is -2.48%. Consider `CCCCCCN1CCN(C2CN(Cc3cn(CCCCCC)nn3)S(=O)(=O)C2)CC1` (centres undefined), for which the activity change is 0.678%. As to `CN(C)S(=O)(=O)c1ccc(Cl)c(NC(=O)COC(=O)CC(NC(N)=O)c2ccc(Cl)cc2)c1` (centres undefined), the activity change was -6.53%. For `COC(=O)[C@@]12C[C@@H](CC(=O)N3CCC(c4ccccc4)CC3)C(=O)N(Cc3ccccc3)C1=CCC(C)(C)C2`, the activity change is 0.365%. Consider `CC1(C(=O)NS(=O)(=O)c2ccc(Cl)cc2)CCN1C(=O)CC1CCCC1` (centres undefined), for which the activity change was 2.24%. Take `CCOC(=O)c1ccc(Nc2cc3ccccc3c(=O)[nH]2)cc1`: the activity change was 2.43%. As to `CCN(CC)C(=O)CSc1nc2ccccc2o1`, the activity change is 4.11%.

On to `CC(O)(c1cccc(F)c1)c1nc(-c2ccc3c(c2)OCO3)cs1` (centres undefined), for which the activity change was 0.33%. On to `CC(C)(C)C(=O)CSc1nc2ccccc2o1`, for which the activity change is 11.1%. As for `Cc1ccccc1S(=O)(=O)NC(=O)C1(C)CCN1C(=O)C1(c2ccc(Cl)cc2)CC1` (centres undefined), the activity change is 9.59%. The figure for `Cc1ccc(-c2cnc(C(O)c3cccc(C)c3C)[nH]2)cc1` (centres undefined) is -4.55%. Consider `Oc1ccc(/C=N/Nc2ccc(C(F)(F)F)cn2)cc1O`, for which the activity change was -14%. Regarding `Cc1cc([N+](=O)[O-])c(N2CCC[C@@H]2C(=O)O)c([N+](=O)[O-])c1`, the activity change is 4.03%. For the compound `COCOCCn1cc(CN2CCS(=O)(=O)N(Cc3ccc(-c4ccc(OC)cc4)cc3)C(CC(C)C)C2=O)nn1` (centres undefined), the activity change was -1.08%. As to `COC(=O)[C@@]12C[C@@H](CC(=O)NCc3cccc(C(F)(F)F)c3)C(=O)N(Cc3ccco3)C1=CCC(C)(C)C2`, the activity change is -3.58%. `COc1cccc(-n2c(SCC(=O)NC3CCCCC3)nc3n[nH]c(C)c3c2=N)c1`: the activity change was -66.5% (active). To `CCCC/C=C/c1cccc2nncn12` belongs 2.58%; to `COc1ccc(Cc2nnc(SC)[nH]c2=O)cc1`, 0.0747%; to `O=C(NCCN1C(=O)C2C3C=CC(C3)C2C1=O)Nc1ccccn1` (centres undefined), -15.4%.

Turning to `COc1ccc(NC(=O)C2Cc3c(-c4ccc(Cl)cc4)ccnc3O2)cc1` (centres undefined), the activity change was 1.32%. To `CCOc1cccc(/C=N/N2C(=O)CSC2=S)c1O` belongs -92.9% (active); to `CSc1ccc(CN2CCC2(C)C(=O)NCc2ccccc2Br)cc1` (centres undefined), -8.98%. For `FC(F)(F)c1ccccc1Cc1c(-c2ccccc2)nc2c3ccccc3ccn12`, the activity change is 6.14%. On to `CCCCCNC(=O)Cc1ccc(OC)cc1`, for which the activity change is 12.5%. To `CCCCNC(=O)CSc1nc2n[nH]c(C)c2c(=N)n1-c1cccc(Cl)c1C` belongs -0.913%; to `O=C(CN1C(=O)C2C3C=CC(C3)C2C1=O)Nc1nc(-c2ccccn2)cs1` (centres undefined), -80.4% (active); to `O=C(NCc1ccco1)c1cccn2c(=O)c3c4c(sc3nc12)CCCC4`, -12.2%. Regarding `Cc1ccccc1-c1csc(C(O)c2cccc(Cl)c2)n1` (centres undefined), the activity change is 3.42%.

Take `C#CCN(C[C@@H]1[C@@H](OC(=O)NC2CC2)[C@@H](OC(=O)NC2CC2)Cn2c(=O)ccc(=O)n21)S(=O)(=O)c1ccc(C)cc1`: the activity change was 3.71%. Turning to `Nc1cccc(-c2cncc(N3CCN(Cc4ccccn4)CC3)n2)c1`, the activity change is 1.71%. `CNC(=O)C1CN(C(=O)c2cccc(S(=O)(=O)N3CCc4ccccc43)c2)c2ccccc2O1` (centres undefined): the activity change is -7.74%. With `Cc1ccc(/C=N/NC(=O)CSc2nc3ccccc3o2)cc1`, the activity change is -93.4% (active). As to `O=C(COc1ccccc1F)NC1CC1`, the activity change was 8.72%.

Take `Cc1ccc(C(=O)Nc2ccc3c(c2)OCO3)cc1S(=O)(=O)N1CCCCC1`: the activity change was -66.6% (active).

For the compound `Cc1cccc(C)c1NC(=O)CN1CCN(c2ccc(F)cc2)CC1`, the activity change is -4.18%. To `CC(C)c1cc(CN2CCOCC2)cc(C(C)C)c1O` belongs 4.14%. Consider `CCCCCCCCN1C(=O)[C@H](CC(=O)NCc2cccc3ccccc23)C[C@@]2(C(=O)OC)CCCCC=C12`, for which the activity change was -7.91%. As for `Cc1ccc(Nc2cc(C)nc3c(C)ccc([N+](=O)[O-])c23)cc1`, the activity change is -66.7% (active).

As to `O=C1c2cccc3cccc(c23)C(=O)N1CCCCCc1n[nH]c(=S)o1`, the activity change is -82.2% (active).

As for `Cc1cc(F)ccc1S(=O)(=O)N1CCCOC1CNC(=O)C(=O)NCCC1=CCCCC1` (centres undefined), the activity change was 22.2%. As for `O=C1CC[C@@H](C(=O)N2CSC[C@@H]2C(=O)Nc2ccc(C(F)(F)F)cc2)N1`, the activity change was 2.94%.

For `CC(=O)Nc1cc(-c2ccccc2F)cn2c(-c3cccc(C(F)(F)F)c3)cnc12`, the activity change was -8.33%. With `Cc1cc(=O)[nH]c(N/N=C/c2c(C)nn(-c3ccccc3Cl)c2Cl)n1`, the activity change is 5.1%. To `O=C(Nc1ccccc1)/C(=C\c1ccco1)NC(=O)c1ccco1` belongs 0.317%. Consider `Cc1cc(C(=O)N/N=C/c2ccccn2)c2ccccc2n1`, for which the activity change was -14.7%. For `CCCCn1nnnc1C(c1cc2ccccc2o1)N(C)Cc1ccc(Cl)c(Cl)c1` (centres undefined), the activity change was 13.3%.

As for `CC(C)Oc1ccc(CN2CCC2(C)C(=O)NCc2ccc(C(F)(F)F)cc2)cc1` (centres undefined), the activity change is 0.872%. To `O=C(Nc1ccccc1)Oc1cccc2cccnc12` belongs -90.3% (active); to `COc1cccc(-c2cc3nc(NCCOc4ccccc4Cl)n(C)c(=O)c3s2)c1`, 3.25%; to `CC(C)c1cccc(C(C)C)c1Nc1cn[nH]c1`, -13.7%. Regarding `COc1cccc(C(NC(C)=O)c2nc(-c3cnc4ccccc4c3)cs2)c1` (centres undefined), the activity change is -20.3%.

`Cc1ccc(S(=O)(=O)n2oc(=O)c(C3CCCCC3)c2N)cc1`: the activity change was -69.5% (active). The figure for `Cc1ccc(C(=O)Oc2coc(CSc3nnc(NC(=O)c4cccs4)s3)cc2=O)cc1C` is -16.7%; for `CC(C)(C)OC(=O)NCCCCCNC(=O)c1[nH]cnc1C(=O)Nc1nccs1` it is -77% (active). Turning to `NC(c1ccccc1)c1csc(NC(=O)Nc2cccc(C(F)(F)F)c2)n1` (centres undefined), the activity change is -14.2%.

In the case of `O=C1c2ccccc2C(=O)N1CCCc1nc(-c2ccccc2)no1`, the activity change was 5.59%. As to `Cc1cccc(-n2cnc(C(=O)Nc3cccnc3)c2)n1`, the activity change was 3.1%. `O=c1[nH][nH]c2c1[C@H](c1ccc(Cl)cc1)O[C@H](CCc1ccccc1)C2`: the activity change is 1.98%. To `COc1ccc(/C=N\NC(=O)c2sc(N)nc2C)cc1OC` belongs -68.1% (active). Consider `O=[N+]([O-])c1ccccc1S(=O)(=O)Nc1cccc2cccnc12`, for which the activity change is -78.7% (active). In the case of `CCOc1ccc(C(CC(=O)O)NC(=O)Cc2ccccc2)cc1OC` (centres undefined), the activity change is -13.3%. With `COc1cccc(/C=N/Nc2ncc(C(F)(F)F)cc2Cl)c1O`, the activity change was -98.2% (active). To `O=C(CSc1nc2ccccc2o1)N1CCN(c2ccccc2)CC1` belongs -3.28%. `COc1cccc(NC(=S)NCc2ccccn2)c1`: the activity change is -9.96%. Regarding `OC[C@@H]1CN(Cc2ccc(-c3ccccc3)cc2)C[C@H](n2cnc3c(NC4CCCC4)ncnc32)O1`, the activity change is -10.7%.

For `COc1ccccc1CNc1nc(Nc2ccccc2Cl)c2sccc2n1`, the activity change is -5.37%. The figure for `Cc1ncc(CO)c(/C=N/NC(=O)c2cccc(S(=O)(=O)N3CCCC3)c2)c1O` is 0%; for `Cc1ccc(NC(=O)c2nc[nH]c2C(=O)N[C@@H](CCCCNC(=O)OC(C)(C)C)C(=O)OC(C)(C)C)cc1` it is -1.82%; for `Cc1ccc(NC(=O)CSc2nn3c(=O)c(C)nnc3s2)cc1Cl` it is -85.4% (active). To `C=CCC[C@@H](CCCCC)OC(=O)/C=C/[C@@H](O)[C@H](O)C[C@H](O)CC=C` belongs -9.7%; to `CC(NC(=O)c1ccco1)C(=O)Nc1nc(-c2ccccn2)cs1` (centres undefined), -88.4% (active). On to `CCCOc1ccc(F)cc1-c1cc(C(=O)Nc2ccc(F)c(Cl)c2)[nH]n1`, for which the activity change is 2.38%. As to `CC(C)c1c(C(=O)N/N=C/c2ccccc2C(=O)O)nnn1-c1nonc1N`, the activity change is 18.7%.

As to `O=C(NCCCn1ccnc1)C(=O)NCC1OCCN1S(=O)(=O)c1cc(F)ccc1F` (centres undefined), the activity change is -71.2% (active). To `Cc1ccc(Nc2ncnc3c2cnn3C)c(C)c1` belongs 3.32%; to `Cc1[nH]c2ccccc2c1C(=O)c1cc([C@H](NC(=O)OC(C)(C)C)C(C)C)sc1N`, -23.1%; to `NC(=O)N/N=C\c1cccs1`, -12.4%.
